High-throughput results (PubChem)
Hits are enriched below; roughly 2.5% of the tested compounds scored in any of these assays.
Cruzain inh noDet – qHTS Assay for Promiscuous and Specific Inhibitors of Cruzain (without detergent) | purified cruzain, Z-FR-AMC fluorescence, no detergent | AID 1476, 2009 | Potency, µM, for the others: max response, negative = inhibition, most hits filed as inhibitors | Cruzipain (Trypanosoma cruzi), P25779 | 200,000 compounds, 2.3% hits;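 note: plate controls were enzyme without inhibitor for no effect and buffer without enzyme for full effect; nearly all actives have a fitted effect of over 40% in size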
Target sequence (P25779 123-467 limits assumed): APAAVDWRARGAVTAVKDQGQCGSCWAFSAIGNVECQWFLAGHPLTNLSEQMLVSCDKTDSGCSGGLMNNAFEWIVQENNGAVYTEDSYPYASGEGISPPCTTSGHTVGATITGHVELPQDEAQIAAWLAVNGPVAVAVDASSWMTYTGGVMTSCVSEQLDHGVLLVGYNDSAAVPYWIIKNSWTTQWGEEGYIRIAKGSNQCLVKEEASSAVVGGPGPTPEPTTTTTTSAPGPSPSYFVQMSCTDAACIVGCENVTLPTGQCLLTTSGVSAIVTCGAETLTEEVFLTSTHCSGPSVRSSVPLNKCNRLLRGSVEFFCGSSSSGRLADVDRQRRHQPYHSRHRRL
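Detergent-free condition (0.00005% Triton X-100) in acetate buffer pH 5.5 with DTT. 1.5 nM enzyme and compound were pre-mixed 15 min, then 2 uM Z-FR-AMC substrate added; reaction progress from fluorescence change between first and third reads (60 s).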
Cruzain Triton – qHTS Assay for Promiscuous and Specific Inhibitors of Cruzain (with detergent); 200,000 compounds, 0.43% hits; purified cruzain, Z-FR-AMC fluorescence, 0.01% Triton; Cruzipain (Trypanosoma cruzi), P25779; Potency, µM, for the others: max response, negative = inhibition, actives largely listed as inhibitors;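 note: plate controls were neutral wells for no effect and buffer without enzyme for full effect; nearly all actives have a fitted effect of over 40% in size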
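Enzyme 1.5 nM, Z-FR-AMC 2 uM, NaOAc 100 mM pH 5.5, DTT 5 mM, Triton X-100 0.01%; 15 min RT compound preincubation; kinetic ex360/em450, 60 s delta.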
Papain counter – qHTS Assay for Inhibitors of Papain: Counterscreen for Cruzain Assay | shares compounds with Cruzain Triton | purified papain, Z-FR-AMC fluorescence cleavage | AID 2161, 2009 | 410 compounds, 41% hits | Potency, µM, without a hit: max response, negative = inhibition, hits mostly inhibitors;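 note: 0% = no-compound wells and -100% = no-enzyme wells; nearly all actives have a fitted effect of over 35% in size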
The depositor's hits bear a star; ? = inconclusive; . = no result given. Calls come from the whole dose curve; as a rule, active = well fitted curve in the direction sought with a large enough effect; inconclusive = small, poorly fitted or top-dose-only effect, or another doubt; inactive = no such curve, though single readings can be large; an effect the other way counts as inactive or inconclusive. Potency is the fitted concentration of half-maximal effect.

SMILES	Cruzain inh noDet	Cruzain Triton	Papain counter
Cc1cccc(NC(=O)C2CCN(c3nnc(C)c4c(C)n(-c5ccccc5)nc34)CC2)c1C	1.1%	-2.3%	.
O=C(CSc1c2c(nc3ccc(Cl)cc13)CCCC2)N1CCN(c2cccc(Cl)c2)CC1	4.9%	-6.4%	.
CC1CCN(c2oc(-c3cccc4ccccc34)nc2C#N)CC1	?	31.6µM*	39.8µM*
CCOc1ccc(-n2c(SCC(=O)N3CCC(C)CC3)nc3c([nH]c4ccccc43)c2=O)cc1	-2.1%	0.3%	.
CCN(c1ccccc1)S(=O)(=O)c1ccc(NC(=O)c2cc(=O)c3ccc(C)c(C)c3o2)cc1	-12.8%	-0.1%	.
Cc1ccc(C2=N/C(=C\N3CCCCC3)C(=O)O2)cc1	-9.3%	-8.7%	.
O=S(=O)(c1cccc(C(F)(F)F)c1)n1c(/C=C/c2ccccc2)nc2ccccc21	?	-8.3%	.
COc1ccc(C(CC(=O)O)NC(=O)c2cc3ccccc3oc2=O)cc1OC (centres undefined)	-2.4%	-3.7%	.
Cc1ccc(S(=O)(=O)N[C@@H](CCCCN)C(=O)CCl)cc1	1µM*	0.794µM*	3.98µM*
CC1CN(C(=O)c2ccccc2)C(=Nc2cccc(S(=O)(=O)N(C)C)c2)S1 (centres undefined)	2.7%	-0.5%	.
Cc1ccc(NC(=O)/C=C/c2ccccc2)c(Br)c1	-4.9%	-3.5%	.
COc1ccc2[nH]c3c(NCCN4CCCCC4)ncnc3c2c1	12.6µM*	15.8µM*	5.0%
COc1ccc2c(Sc3ccc(Cl)cc3)c(C(=O)N3CCCCC3)[nH]c2c1	?	-8.4%	.
NCCCCNS(=O)(=O)c1cccc2c(Cl)cccc12	0.6%	-7.3%	.
Cc1cccc(CN2C(=O)c3ccccc3S(=O)(=O)c3ccc(C(=O)N4CCN(c5cc(C)ccc5C)CC4)cc32)c1	-17.4%	1.2%	.
CC/C=C1/N=C2C(=O)N(C)C(=O)N=C2N(C)N1	.	.	-12.9%
CN1CCN(NC(=O)CN2C(=O)/C(=C/c3ccccc3F)SC2=S)CC1	-8.4%	-10.2%	.
Cc1cc2c(C)cc(=O)oc2c2c1NCCC2	-10.7%	25.1µM*	15.8µM*
Cc1csc(N/N=C/c2ccc(O)c([N+](=O)[O-])c2)n1	7.94µM*	7.08µM*	-46.9%
CC1Cn2c(C(=O)NCc3ccccc3Cl)cc3cccc(c32)S1 (centres undefined)	?	-9.7%	.
CCn1c(SCc2nc3scc(-c4ccccc4)c3c(=O)[nH]2)nnc1-c1cccs1	-26.2%	-4.3%	.
COc1ccc2cc3cc(C(=O)N4CCN(c5ccccc5F)CC4)oc3nc2c1	-18.8%	-2.9%	.
O=C(Nc1ccc(N=Nc2ccccc2)cc1)c1ccccc1Cl	-0.7%	-5.5%	.
Cc1ccc(S(=O)(=O)NCC(=O)OCC(=O)Nc2ncc(Cl)cc2Cl)cc1	25.1µM*	20µM*	-29.9%
O=C(CNC(=O)C1CCCCC1)OC(C(=O)c1ccccc1)c1ccccc1 (centres undefined)	.	.	2.5%
SMILES	Cruzain inh noDet	Cruzain Triton	Papain counter
CC(=O)Nc1nnc(SCc2ccccc2F)s1	5.7%	1.7%	.
CC(C)(C)c1ccc(-c2nc(SCC(=O)Nc3ccc(Cl)cc3)[nH]c(=O)c2C#N)cc1	-7.1%	15.8µM*	10µM*
CC(C)(C)c1ccc(C(=O)Nc2ccc(NC(=O)c3ccc(Cl)c(Cl)c3)cc2)cc1	-4.7%	0.1%	.
CC1CCc2c(sc3nc(-c4cc5cc(Br)ccc5oc4=O)[nH]c(=O)c23)C1 (centres undefined)	8.2%	-1.8%	.
Cc1cc(=O)[nH]c2nnc(SCc3c(F)cccc3Cl)n12	-11.7%	-3.8%	.
CN1N/C(=C\c2ccccc2)N=C2C(=O)N(C)C(=O)N=C21	.	.	-9.8%
CN1C(=O)/C(=C/c2ccc3c(c2)OCO3)N=C1c1ccccc1	-6.9%	-11.1%	.
NNC(=O)Cn1c(SCc2ccccc2)nc2ccccc21	-1.4%	2.8%	2.7%
O=C(CN1C(=O)COc2ccc(S(=O)(=O)N3CCCC3)cc21)N1CCN(c2cccc(C(F)(F)F)c2)CC1	?	-3.9%	.
COc1ccc(NC(=O)C2(c3ccc(NC(=O)c4ccc(OC)c(OC)c4)cc3)CCCC2)cc1	2.1%	2.4%	.
CCOc1ccc(-c2c(C)nn3c(C)c(C(=O)NCCc4ccccc4)cnc23)cc1OCC	-8.0%	-3.1%	.
Cc1ccc(C(=O)NN2C(=O)/C(=C/c3cccn3C)SC2=S)cc1	?	-9.5%	.
NC(=O)C(OC(=O)CNC(=O)C1CCCCC1)c1ccccc1 (centres undefined)	.	.	12.6µM*
Cc1cc2cc3c(C)cc(=O)oc3c(C)c2o1	3.3%	2.1%	.
C(/Oc1ccccc1)=C1\Nn2c(nnc2-c2cc(-c3ccccc3)n[nH]2)S1	.	.	10.5%
COc1ccc(C2Nc3ccccc3-c3nnc(SC)nc3O2)cc1C (centres undefined)	-1.7%	-8.3%	.
Cc1ccc2c(c1)Cc1c(nc(-c3ccc(Cl)cc3)nc1SCC(=O)N1CCCCC1)O2	-0.3%	-0.6%	.
O=C(NCc1ccco1)c1ccc2nc3sc4c(c3c(=O)n2c1)CCCC4	22.3%	10µM*	25.1µM*
